Screens as filed in PubChem BioAssay.
RORgamma inh: ROR gamma (mouse) transcription inhibition. Drosophila S2 Gal4-RORgamma UAS-luciferase reporter, 20 h. Potency, µM (doses to about 53.6 µM), without a hit: top-dose activity change, negative = inhibition, most hits filed as inhibitors. 310,000 tested, 5.4% active; also: potency is read from the fitted curve at half-maximal effect; nearly all actives have a fitted effect of over 60% in size
Target sequence (P51450 whole entry, looked up, the tested form may be a part): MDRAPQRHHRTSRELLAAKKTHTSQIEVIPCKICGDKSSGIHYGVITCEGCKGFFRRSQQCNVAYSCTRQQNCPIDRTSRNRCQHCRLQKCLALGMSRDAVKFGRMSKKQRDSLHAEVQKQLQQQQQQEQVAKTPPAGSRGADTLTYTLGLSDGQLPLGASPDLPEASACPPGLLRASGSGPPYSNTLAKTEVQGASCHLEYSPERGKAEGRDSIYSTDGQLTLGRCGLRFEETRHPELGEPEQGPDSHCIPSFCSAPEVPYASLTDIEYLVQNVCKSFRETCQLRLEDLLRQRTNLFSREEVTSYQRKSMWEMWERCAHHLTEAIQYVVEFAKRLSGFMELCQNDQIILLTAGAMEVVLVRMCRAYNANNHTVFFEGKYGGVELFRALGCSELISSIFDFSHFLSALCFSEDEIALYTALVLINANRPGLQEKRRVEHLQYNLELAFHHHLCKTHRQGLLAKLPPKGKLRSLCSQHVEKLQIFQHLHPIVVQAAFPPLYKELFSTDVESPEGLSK
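Drosophila S2 cells stably expressing Gal4-DBD/mouse RORγ fusion under metallothionein promoter plus UAS-luciferase; compound 1 h, then 700 uM CuSO4 induction for 20 h at ambient temperature; inhibition read as reduced luminescence.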
LDHA block: LDHA (human) enzyme inhibition | 480,000 tested, 0.15% active | activity change, % (values are at about 110 or 230 µM) | purified LDHA, NADH/diaphorase-resazurin fluorescence; active compounds read low | P00338; in the data active = activity change below about -30%; inconclusive = mostly about -25% to -30%;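 also: plate controls were DMSO wells for no effect and wells without enzyme for full effect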
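Enzyme activity of human lactate dehydrogenase 5 (2 nM; 0.06 mM NADH, 0.2 mM pyruvate, 5 min, RT) is measured via a resazurin/diaphorase fluorescence readout of residual NADH.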
TDP1 cell CPT: growth inhibition of DT40 Tdp1-/-;hTDP1 cells with camptothecin (screen for TDP1 inhibitors); chicken DT40 Tdp1-/-;hTDP1 cells + 20 nM CPT, ATP luminescence, 48 h; Potency, µM (top dose mostly 46.2 µM), without a hit: top-dose activity change, negative = growth inhibition, hits mostly inhibitors; 420,000 tested, 12% active; AID 686979; also: potency is read from the fitted curve at half-maximal effect; nearly all actives have a fitted effect of over 55% in size
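Cell growth measured by CellTiter-Glo luminescence after a minimum 48 h, 37 C compound exposure with 20 nM CPT in Tdp1-knockout DT40 cells stably expressing hTDP1, seeded 400/well; qHTS titration format.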
IL-1B inflam inh: blocks inflammasome-driven IL-1 beta release; activity change, % at 57.5 µM; 360,000 tested, 4.7% active; THP-1 LPS/ATP IL-1B secretion, AlphaLISA, 16 h; active compounds read low; in the data active = activity change below about -50%; inconclusive = mostly about -30% to -49%
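THP-1 cells pretreated 1 hr with compounds (up to 57.5 uM final), then stimulated with LPS (250 ng/mL final) plus ATP (1.25 mM final); secreted IL-1B measured by AlphaLISA after 16 hr, decreased signal indicating inhibition.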
VP16 counter: counter-screen for ROR gamma inhibitors: Gal4-VP16 reporter | Drosophila S2 Gal4-VP16 UAS-luciferase, luminescence, 20 h | Potency, µM (highest dose often 53.6 µM), for the others: top-dose activity, negative = inhibition, actives largely listed as inhibitors | 310,000 tested, 3.5% active;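 also: Gal4-VP16 expression switched on by copper sulfate through the metallothionein promoter; potency is read from the fitted curve at half-maximal effect; nearly all actives have a fitted effect of over 50% in size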
TDP1 cell noCPT: qHTS for Inhibitors of human tyrosyl-DNA phosphodiesterase 1 (TDP1): qHTS in cells in absence of CPT. DT40 Tdp1-/- hTDP1 cells, no CPT, ATP luminescence, 48 h. Potency, µM (doses to about 46.2 µM), inactives show top-dose activity change, negative = growth inhibition, actives largely listed as inhibitors. 420,000 tested, 15% active; also: potency is read from the fitted curve at half-maximal effect; nearly all actives have a fitted effect of over 55% in size
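Stably hTDP1-transfected Tdp1-null chicken DT40 cells were treated with library compounds minus camptothecin and grown for at least 48 hr at 37 °C, after which cellular ATP was quantified by luminescence.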
Starred values were filed as active, the others as inactive; u = inconclusive; x = not tested or not shown; [ ] = remark or other dose. An excerpt weighted towards active compounds, which were near 18% of everything screened. Unless noted, calls follow the shape of the dose curve; as a rule, active = well fitted curve in the direction sought with a large enough effect; inconclusive = small, poorly fitted or top-dose-only effect, or another doubt; inactive = no such curve, though single readings can be large; an effect the other way counts as inactive or inconclusive. Unless noted, % is scaled to controls: 0 for no effect and ±100 for the full control effect.

SMILES	RORgamma inh	LDHA block	TDP1 cell CPT	IL-1B inflam inh	VP16 counter	TDP1 cell noCPT
CCCCCc1cc(=O)oc2c(C(CCN(CC)CC)c3ccc(OC)cc3)c(OC)cc(OC)c12 (stereo not drawn)	u	9.2	14.6µM*	u	8.91µM*	u
CC(=O)N(CCC(Cc1ccccc1)c1ccc2c(c1)OCO2)Cc1ccc(Cl)cc1 (stereo not drawn)	-8.9%	-1.1	u	u	6.6%[0.365 µM]	16.4µM*
Cc1ccccc1NC(=O)c1c(NC(=O)c2ccncc2)sc2c1CCC(C(C)(C)C)C2 (stereo not drawn)	x	-2.4	18.4µM*	x	x	6.51µM*
CN(C(=O)CCc1ncc(-c2ccccc2)o1)C1CC1	x	-4.1	x	x	x	x
Cc1ccc2c(C)nc(Nc3nc(CSc4nnc(C)s4)cc(=O)[nH]3)nc2c1	u	-2.0	11.2µM*	u	u	20µM*
C#CCN(C[C@@H]1[C@@H](OC(=O)NCc2ccccc2F)[C@@H](OC(=O)NCc2ccccc2F)Cn2c(=O)n(CCCCCC)c(=O)n21)S(=O)(=O)c1ccc(C)cc1	x	-6.5	u	u	x	11.6µM*
CC(C)CNC(=O)C1CCN(Cc2ccc(OCc3ccccc3)cc2)CC1	-8.3%	-9.9	u	14.6	26.0%	u
Fc1ccc(CN2CCc3ccccc3C2)c(Cl)c1	x	2.2	x	x	x	x
COc1ccc(OCC(=O)NCc2ccc3c(c2)CCN3C(=O)c2ccccc2)cc1	x	-2.0	14.6µM*	x	x	13µM*
CCOC(=O)NC(=O)/C(C#N)=N\Nc1ccc(Cl)cc1	u	-9.4	-3.9%	1.7	1.6%	-15.9%
CCCCN(CCCC)Cc1ccc(C(=O)NNC(=O)Nc2ccccc2)o1	-9.7%	-7.8	-5.7%	-4.0	-0.5%	-6.9%
Cc1cccc(N2CCN(C(=O)c3ccc(CNS(=O)(=O)c4ccc5ccccc5c4)cc3)CC2)c1	x	2.5	x	x	x	x
CS(=O)(=O)c1ccc(C(=O)OCC(=O)NCc2cccs2)cc1[N+](=O)[O-]	x	0.3	5.8µM*	-97.0*	x	4.61µM*
O=C(Nc1cccc(NC(=O)c2cc([N+](=O)[O-])ccc2Cl)n1)c1cc([N+](=O)[O-])ccc1Cl	x	-11.3	7.31µM*	-99.8*	x	9.2µM*
CCN1C(=O)c2ccccc2Sc2ccc(NC(=O)Nc3ccc(C(C)=O)cc3)cc21	x	2.2	u	x	x	20.6µM*
O=C(CCS(=O)(=O)c1ccccc1)N(CCCN1CCOCC1)c1nc2ccc(F)cc2s1	x	-3.8	2.59µM*	-82.3*	x	3.66µM*
CCN1CCN(C(=O)c2cccc(OC3CCN(S(=O)(=O)N(C)C)CC3)c2)CC1	21.5%	-6.7	1.9%	16.7	18.4%	9.3%
CCCc1nc2oc3c(NCC4CCCO4)ncnc3c2c2c1COC(C)(C)C2 (stereo not drawn)	10.6%	2.6	29.1µM*	0.0	-0.5%	u
O=C(Nc1cccc(C(F)(F)F)c1)C1=C(c2ccccc2)S(=O)(=O)CCO1	x	0.1	x	x	x	x
O=C(c1cccc(Cl)c1)N1CCC(=O)N(C(CO)Cc2ccccc2)CC1 (stereo not drawn)	x	-2.8	-21.1%	12.6	x	-9.9%
Cc1ccccc1NC(=O)CSc1nc(=O)n(CCN(C)C)c2c1CCC2	x	4.7	x	x	x	x
CCOc1cccc(CNc2ccc(O)cc2)c1OCc1ccc(Cl)cc1	u	34.8	14.6µM*	-3.3	u	u
COc1ccc(CNc2nn3c(-c4cccc(C(=O)N(C)C)c4)cnc3s2)cc1	x	-4.0	23.1µM*	u	x	18.4µM*
COCCOC(=O)C1=C(C)N(c2ccccc2)C(=O)NC1c1cccc([N+](=O)[O-])c1 (stereo not drawn)	u	-0.7	u	-2.0	17.8µM*	u
[O-]/C(=C(\C(=S)Nc1ccc(SC(F)F)cc1)[n+]1cccc(CO)c1)c1ccc(Cl)s1	u	-5.5	u	u	0.2%	u
OC12CC3CC(C1)CC(NCc1ccccc1)(C3)C2	x	5.2	x	x	x	x
Cc1ccc([N+](=O)[O-])cc1N	1.8%	0.0	0.2%	-2.6	-0.2%	6.0%
CCOC(=O)C(=Cc1ccc(C)cc1)C(=O)OCC	x	8.0	x	x	x	x
COCCN(Cc1cc2ccc(C)cc2[nH]c1=O)C(=O)c1ccc(OC)c(OC)c1	x	13.4	x	x	x	x
